About 430 (0.93%) of roughly 46,000 compounds were called active. The entries come from a sample that favours actives as a whole. Unmarked numbers belong to inactive results. No stated cut-off is given here; in the data, active means normalized absorbance mostly below about 85% (no sharp cut-off); inactive means mostly above about 86%.
What follows are compounds tested on Vaccinia virus DNA polymerase (E9) processive complex (assay: vaccinia E9 polymerase processive synthesis inhibitors, primary screen, biochemical, absorbance (AID 493162)). Settings: in vitro processive DNA synthesis, absorbance read-out; active compounds read low; concentration not given here.

Row | Structure (SMILES) | normalized absorbance
1 | O=C(NCc1cccnc1)c1cc(-c2ccccn2)nc2ccccc12 | 102%
2 | Cc1ccc(S(=O)(=O)N2CCCC(n3cccc3)C2)cc1 (stereo not given) | 117%
3 | CCOC(=O)c1cc2ccccc2nc1C | 99.8%
4 | COc1ccc(-c2nc(NCC3CCCO3)c3ccccc3n2)cc1 (stereo not given) | 66.4% (active)
5 | Cc1nc(SCC(=O)c2ccc(Cl)cc2)c(C#N)c(C)c1C | 99.7%
6 | CC12CCC3C(CC=C4CC(OC5CCCCO5)CCC43C)C1CCC2=O (stereo not given) | 100%
7 | COc1ccccc1NC(=O)c1cccc(N2C(=O)C3CC=CCC3C2=O)c1 (stereo not given) | 89.3%
8 | O=C(c1ccc(Cl)cc1Cl)n1c(=O)oc2cc(S(=O)(=O)N3CCCCC3)ccc21 | 101%
9 | O=C1C2CC3CC1CC(C(=O)O)(C3)C2 | 61.8% (active)
10 | Cc1ccc2c(Cl)c(C(=O)N(Cc3cccs3)C3CCS(=O)(=O)C3)sc2c1 (stereo not given) | 100%
11 | CC[N+](C)(CC)CCC[n+]1c(-c2ccccc2)c2cc(N)ccc2c2ccc(N)cc21 | 8.9% (active)
12 | CCOC(=O)c1cnc2c(C)c(C)ccc2c1NCCCN(C)C | 39.1% (active)
13 | O=c1[nH]c(-c2ccc(F)cc2)nc2ccccc12 | 102%
14 | CCOc1cccc(NC(=O)c2cc(=O)c3ccccc3o2)c1 | 100%
15 | CC(=O)Nc1sc(C)nc1-c1ccccc1 | 99.1%
16 | CCN(CC)c1ccc(N=Cc2cccs2)cc1 | 99.2%
17 | CS(=O)(=O)c1nc2ccccc2[nH]1 | 103%
18 | Cc1cc(C)cc(Oc2coc3c(CN4CCCCCC4)c(O)ccc3c2=O)c1 | 100%
19 | COc1ccc(C2C=C(c3ccccc3)NC(=O)C2C#N)cc1 (stereo not given) | 94.4%
20 | Brc1ccccc1C1OCC2(CO1)COC(c1ccccc1Br)OC2 (stereo not given) | 100%
21 | COc1ccc(NC(=O)C(C)n2cccc2)cc1 (stereo not given) | 102%
22 | CS(=O)(=O)N1CCN=C1SCc1cccnc1 | 66.5% (active)
23 | Fc1ccccc1Cn1cnc2ccccc21 | 100%
24 | CC(=O)N1CCc2c(sc(NC(=O)C(C)C)c2C(N)=O)C1 | 119%
25 | CCN(CC)c1ccc(C=Nc2cc(C)cc(C)c2)cc1 | 100%
26 | O=C(CCNS(=O)(=O)c1ccc2[nH]c(=O)ccc2c1)NC1CCCC1 | 103%
27 | CCn1c(CNC(C)=O)nc2ccccc21 | 101%

Row | Structure (SMILES) | normalized absorbance
28 | COc1cccc2c(=O)n(CC(=O)NCc3ccccc3)ccc12 | 90%
29 | CN(C)CCN=c1cc(-c2ccccc2)oc2ccc(Cl)cc12 | 25.3% (active)
30 | O=S(=O)(c1cccc2cccnc12)N1CCN(c2cccc(Cl)c2)CC1 | 101%
31 | COCc1cc(Cl)nc(-c2ccccc2)n1 | 103%
32 | Cc1ccc(C)n1-c1nn(S(C)(=O)=O)c2cccc(F)c12 | 92.7%
33 | O=C1/C(=C/c2ccc(N3CCOCC3)cc2)CCc2ccccc21 | 100%
34 | CCOc1ccc(OCC)c(NC(=O)CCS(=O)(=O)c2ccc(C)cc2)c1 | 91.4%
35 | O=C(Nc1ccc2nc(SCC(=O)N3CCc4ccccc43)sc2c1)c1ccccc1Cl | 100%
36 | COc1ccc2c(C)cc(-n3nc(C)cc3C)nc2c1 | 99%
37 | CCOc1cc(/C=C2\SC(=S)N(C(C)C(=O)O)C2=O)ccc1O (stereo not given) | 99%
38 | Cc1ccc2cc(CCNC(=O)CCC3CCCC3)c(=O)[nH]c2c1 | 101%
39 | O=C(O)CCc1cccnc1 | 102%
40 | O=C(O)CC(c1ccccc1)n1cnnn1 (stereo not given) | 107%
41 | Cc1ccc2nc(Cl)c3cc(C(=O)NCCN4CCN(C)CC4)sc3c2c1 | 22.8% (active)
42 | CCS(=O)c1nc2c(Br)cccc2[nH]1 (stereo not given) | 94.1%
43 | CCCNS(=O)(=O)c1ccc2c(c1)oc(=O)n2CC(=O)OCC | 99.1%
44 | COc1ccc(C2=NS(=O)(=O)N(C)C(C(=O)N(C)Cc3ccccc3)=C2)cc1 | 86.6%
45 | COC(=O)c1c(NC(NC(C)=O)(C(F)(F)F)C(F)(F)F)sc2c1CCN(C)C2 | 99.8%
46 | Nc1ncnc2c1ncn2CCNCc1ccccc1 | 103%
47 | CN(C)S(=O)(=O)n1cc(/C=C(\NC(=O)c2ccccc2)C(=O)NCc2ccco2)c2ccccc21 | 80.2%
48 | CCCn1c[n+](CC(=O)C(C)(C)C)c2ccccc21 | 101%
49 | CCn1c(=NC(=O)C2CC2)sc2cc(Cl)ccc21 | 71.3%
50 | Cc1ccc(S(=O)(=O)N2CCCC(C(=O)N(C)c3ccccc3)C2)cc1 (stereo not given) | 101%
51 | Cc1cc(C)n(-c2nc(-c3cccnc3)nc3ccccc23)n1 | 85.7%
52 | Cc1ccc(N2NC(=O)/C(=C/C=C/c3ccco3)C2=O)cc1C | 99.9%
53 | O=P(O)(CN1CCCCCC1)C1Cc2ccccc2C1 | 84.6%
54 | O=C(O)CCCC(=O)Nc1ccccn1 | 98.3%

Row | Structure (SMILES) | normalized absorbance
55 | CSc1ncc(Cl)c(C(=O)N2CCN(c3cccc(Cl)c3)CC2)n1 | 95.5%
56 | Cc1scc(-c2ccccc2)[n+]1C | 97%
57 | Cc1cc2cc(CNS(=O)(=O)N(C)C)ccc2n1C | 101%
58 | COc1ccc(C(=O)CSC2=C(C#N)C(c3cccs3)CC(=O)N2)cc1 (stereo not given) | 101%
59 | Cc1nc2cc(Cl)ccc2c(=O)n1-c1nc2ccccc2[nH]1 | 103%
60 | Cc1ccccc1Nc1nn2c(=O)c3ccc(C(=O)NCc4ccccc4Cl)cc3nc2s1 | 96.3%
61 | NNc1cccc(Cl)n1 | 78.5% (active)
62 | Clc1ccc2oc(-c3ccccc3)c/c(=N\c3nccs3)c2c1 | 99.8%
63 | O=c1[nH]c(=S)[nH]cc1S(=O)(=O)c1ccc(F)cc1 | 99.5%
64 | N#Cc1c(-c2cccs2)nc(SCC(=O)c2ccc(Br)cc2)[nH]c1=O | 68.9% (active)
65 | ClCc1csc(-c2ccccc2)n1 | 96.4%
66 | Cc1ccc(Nc2c(-c3c[nH]c4ccccc34)nc3c[n+](CC(N)=O)ccn23)cc1 | 95.2%
67 | Oc1ccccc1-c1nnc2n1CCC2 | 102%
68 | Cc1cc(S(=O)(=O)N2CCN(Cc3ccccc3)CC2)c(C)cc1Cl | 71.9%
69 | CCN1CCN(CCNC(=O)c2ccc3c(c2)NC(=O)/C(=C\c2cccc(Cl)c2)S3)CC1 | 79.8%
70 | CC(C)NC(=O)CN1C(=O)c2cccnc2Oc2ccccc21 | 102%
71 | O=C(OCC(=O)N1CCCCCC1)c1ccc(Cl)nc1 | 106%
72 | O=C1c2ccccc2-c2nn(CC(=O)N3CCOCC3)c3cccc1c23 | 92.9%
73 | Cc1cc(C)c(S(=O)(=O)N2CCOCC2)cc1C | 105%
74 | Cc1ccc2nc(C)c3c(c2c1)N(c1ccccc1)CC3 | 61.5% (active)
75 | Cc1cc(C(=O)OCC(=O)N2CCc3ccccc3C2)c(C)o1 | 103%
76 | CCOC(=O)c1c(NC(=O)C(C)Sc2ncccn2)sc2c1CCC2 (stereo not given) | 91.9%
77 | CC(=O)n1c2ccccc2c2nc(C)sc21 | 45.9% (active)
78 | COC(=O)c1ccc(Cn2nc(C)c(Cl)c2C)cc1 | 92.4%
79 | CCOc1ccc2nc(NC(=O)C3CC3)sc2c1 | 100%
80 | O=C(Nc1nc(-c2ccc(Cl)s2)cs1)C1=COCCO1 | 98.9%
81 | CCc1ccccc1N1CC(c2nc3ccccc3[nH]2)CC1=O (stereo not given) | 90.4%

Row | Structure (SMILES) | normalized absorbance
82 | N#Cc1ccccc1NC(=O)CSc1ccccc1 | 105%
83 | CNC(=O)CSc1nc2ccccc2[nH]1 | 99.5%
84 | CCOc1ccc(C(=O)Nc2nc3c(OC)cccc3s2)cc1 | 106%
85 | COc1ccc(/C=N/n2c(C)cc(C)cc2=O)cc1 | 100%
86 | O=C(NCCCN1CCOCC1)c1cc2c(s1)CCC2 | 82.2%
87 | CCOC(=O)Cc1nc(N)ncc1C(=O)OCC | 101%
88 | Cc1ccc2cccc(SCc3ccc(Br)cc3)c2n1 | 99.8%
89 | O=C1Cc2cc(S(=O)(=O)NCc3cccs3)ccc2N1 | 105%
90 | O=C(CSc1nc2ccc(N=Cc3cc(Br)ccc3O)cc2s1)Nc1ccccc1 | 100%
91 | O=C(O)CCc1nnc2ccc(N3CCCC3)nn12 | 103%
92 | COc1ccc(C(=O)N2CCN(c3ccc(N4CCOCC4)nn3)CC2)cc1 | 101%
93 | COc1ccc(-n2nc(C(=O)NCC3CCCO3)c3c4ccccc4n(C)c3c2=O)cc1 (stereo not given) | 103%
94 | COc1cccc2c1C(=O)C1C(O)=C3C(=C(O)C1C2=O)C[C@@](O)(C(=O)CO)C[C@@H]3OC1CC(N)C(O)C(C)O1 (stereo not given in full) | 7.8% (active)
95 | CC(C)(C)S(=O)(=O)c1cccs1 | 90.5%
96 | CNC(=O)Nc1ccc(C(=O)NC)cc1 | 101%
97 | C=CCn1c(-c2ccccc2)csc1=Nc1ccc(O)cc1 | 100%
98 | c1ccc2c(c1)[I+]c1ccccc1-2 | 15.1% (active)
99 | CC(C)Nc1nc(-c2ccccc2O)nc2ccccc12 | 102%
100 | CC(=O)N1CC(C)Oc2cc(S(=O)(=O)N(C)Cc3ccccc3)ccc21 (stereo not given) | 103%
101 | CN(C)c1nc(NCc2ccccc2)nc(Nc2ccc(OC(F)(F)F)cc2)n1 | 100%
102 | CC(O)CNC(=O)c1sc2ccccc2c1Cl (stereo not given) | 95.9%
103 | COC(=O)c1c(NC(=O)c2ccc(OC)cc2)sc2c1CCN(C(C)C)C2 | 56.5% (active)
104 | COC(CN(C)C(=O)c1cc2c(Cl)nc3ccc(C)cc3c2s1)OC | 80.2%
105 | C/C(C#N)=C(/N)c1ccccc1 | 104%
